Compound activity as filed in PubChem BioAssay.
A selection: hits, their analogues and other compounds. The true share with any hit is near 10%.
G9a block: qHTS Assay for Inhibitors of Histone Lysine Methyltransferase G9a | Histone-lysine N-methyltransferase EHMT2 (Homo sapiens), Q96KQ7 | G9a H3K9 monomethylation, AlphaScreen, 2 h | Potency, µM (highest dose often 102 µM), without a hit: at the top dose activity, negative = inhibition, actives largely listed as inhibitors | hit rate 8.8% among 350,000; also: potency is read from the fitted curve at half-maximal effect; % is scaled to controls: 0 for no effect and ±100 for the full control effect; nearly all actives have a fitted effect of over 75% in size
Target sequence (Q96KQ7 913-1193 limits assumed): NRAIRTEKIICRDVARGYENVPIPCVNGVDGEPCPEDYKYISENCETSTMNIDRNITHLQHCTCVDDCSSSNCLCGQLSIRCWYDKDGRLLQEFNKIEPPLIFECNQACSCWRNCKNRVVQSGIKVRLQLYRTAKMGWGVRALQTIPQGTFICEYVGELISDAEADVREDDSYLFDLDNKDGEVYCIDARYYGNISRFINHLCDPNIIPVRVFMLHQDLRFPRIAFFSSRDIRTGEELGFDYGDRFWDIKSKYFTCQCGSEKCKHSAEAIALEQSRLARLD
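Readings reflect AlphaScreen signal from monomethyl-H3K9 antibody detection. HMT at 20 nM; substrate b-H3K9 500 nM; cofactor SAM 20 uM; 2 h RT reaction; compounds tested as titrations in qHTS with 15 min preincubation.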
HP1b binding inh: HTS for Inhibitors of HP1-beta Chromodomain Interactions with Methylated Histone Tails. AID 540317, 2011. Chromobox protein homolog 1 (Homo sapiens), P83916. hit rate 0.56% among 390,000. Potency, µM (series often up to 114 µM), inactives show top-dose activity change, negative = inhibition, actives largely listed as inhibitors. AlphaScreen HP1-beta / biotin-H3K9me3 peptide binding; also: potency is read from the fitted curve at half-maximal effect; nearly all actives have a fitted effect of over 70% in size
Target sequence (P83916 whole entry, looked up): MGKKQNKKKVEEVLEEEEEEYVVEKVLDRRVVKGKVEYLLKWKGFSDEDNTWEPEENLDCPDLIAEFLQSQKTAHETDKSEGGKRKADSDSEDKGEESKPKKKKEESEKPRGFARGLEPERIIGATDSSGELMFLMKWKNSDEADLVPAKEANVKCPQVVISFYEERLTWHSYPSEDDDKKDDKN
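AlphaScreen: HP1-beta (50 nM) preformed 30 min with biotin-H3(1-18)K9me3 peptide (50 nM) in PBS pH 7.4, 0.01% Tween-20. Compound added for 30 min at RT, then streptavidin donor/nickel chelate acceptor beads (10 ug/mL) for 30 min.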
CtBP-E1A blk: qHTS Assay for Inhibitors of the CtBP/E1A Interaction. CtBP / adenovirus E1A interaction (AlphaScreen). AlphaScreen GST-E1A/His-CtBP binding, 1536-well; stronger effect = lower value. activity change, % (no concentration beside the values). hit rate 0.49% among 340,000; in the data active = activity change below about -65%; inconclusive = mostly about -30% to -63%; also: % is scaled to controls: 0 for no effect and ±100 for the full control effect
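Homogeneous bead-based format: GST-tagged E1A captured on glutathione donor beads, His-tagged CtBP on nickel acceptor beads; compounds precede bead addition by 2 h at 37 °C.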
BAZ2B block: qHTS Assay for Inhibitors of BAZ2B; AID 504333, 2011; hit rate 4.4% among 360,000; Potency, µM (series often up to 114 µM), for the others: top-dose activity change, negative = inhibition, most hits filed as inhibitors; AlphaScreen BAZ2B-H3K14Ac peptide displacement; also: potency is read from the fitted curve at half-maximal effect; % is scaled to controls: 0 for no effect and ±100 for the full control effect; nearly all actives have a fitted effect of over 60% in size
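BAZ2B 50 nM plus b-H3(5-23)K14Ac 50 nM, PBS pH 7.4/0.01% Tween-20, 30 min RT; compound added (max 110 uM), 30 min RT; streptavidin donor/Ni-chelate acceptor beads 10 ug/mL final, 20 min dark; AlphaScreen read.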
JMJD2A Tudor: qHTS Assay for Inhibitors of JMJD2A-Tudor Domain | Lysine-specific demethylase 4A (Homo sapiens), O75164 | AlphaScreen JMJD2A-Tudor / H3K4me3 peptide binding | Potency, µM (series often up to 114 µM), for the others: at the top dose activity change, negative = inhibition, hits mostly inhibitors | hit rate 4.4% among 390,000; also: potency is read from the fitted curve at half-maximal effect; % is scaled to controls: 0 for no effect and ±100 for the full control effect; nearly all actives have a fitted effect of over 50% in size
Six1-Eya2 inh: qHTS Assay for Inhibitors of the Six1/Eya2 Interaction. Homeobox protein SIX1 (Homo sapiens) + Protein phosphatase EYA2 (Homo sapiens), …. AlphaScreen GST-Six1/His-Eya2 binding, biochemical; stronger effect = lower value. activity change, % (no concentration beside the values). hit rate 0.56% among 360,000. AID 651725, 2012; in the data active = activity change below about -65%; inconclusive = mostly about -30% to -63%; also: % is scaled to controls: 0 for no effect and ±100 for the full control effect
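Compounds are tested against tagged Six1 and Eya2 proteins bridged by glutathione donor and nickel acceptor beads; after a one-hour incubation at 37 °C without light, AlphaScreen emission is recorded.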
Numbers without * were called inactive; ? = inconclusive; · = no result given; [ ] = dose if it differs, or a comment. Unless noted, calls follow the shape of the dose curve; as a rule, active = well fitted inhibition curve with a large enough effect; inconclusive = small, poorly fitted or top-dose-only effect; inactive = no such curve, though single readings can be large or run the other way.

SMILES	G9a block	HP1b binding inh	CtBP-E1A blk	BAZ2B block	JMJD2A Tudor	Six1-Eya2 inh
Cc1cc(C)c(OCCCNC2CCCC2)c(Br)c1	·	6%	-10	?	79µM*	7
O=C1CSC(=S)N1N=Cc1ccc(Cl)s1	·	?	?	·	28µM*	?
Cc1cccc(N=NC(=S)NNc2cccc(C)c2)c1	·	45µM*	?	·	25µM*	?
O=C(NCc1ccccc1)c1ncn(Cc2ccccc2)c1C(=O)NCc1ccccc1	-6%[2.33 µM]	60%	5	13%	6%	-8
O=C(C1=C(O)C(=O)N(Cc2ccco2)C1c1cccc(O)c1)c1ccco1 (centres undefined)	50µM*	26%	-1	-18%	-13%	9
O=C(O)/C=C/C(=O)Nc1ccc(-n2ccc(C(F)(F)F)n2)cc1	45µM*	31%	·	-2%	-17%	1
N#Cc1nc(-c2ccco2)oc1NCCCN1CCOCC1	9%	7%	4	8%	-18%	2
S=c1[nH]nc(C2CCCCC2)n1/N=C/C=C/c1ccccc1	10µM*	-34%	-7	?	79µM*	-10
O=C(O)c1cccc(-n2c(/C=C/c3ccc([N+](=O)[O-])cc3)nc3ccccc3c2=O)c1	71µM*	7%	-27	-30%	-25%	-16
Cc1ccc(NS(=O)(=O)c2cccc(C(=O)n3ncc(C#N)c3N)c2)c(C)c1	11%[59 µM]	42%	-4	4%	-4%[57.1 µM]	-9
O=C(CS(=O)(=O)c1ccccc1)Nc1ccc(Cl)cn1	52%	27%	5	-19%	-19%	-2
Cc1nc(C(F)(F)F)ccc1C(=O)N1CCC1(C)C(=O)NCc1ccc(Cl)cc1 (centres undefined)	·	·	2	·	·	9
COc1cccc(CNC(=O)Nc2cc(C(=O)NCc3cccc(F)c3)ccc2N2CCCC2)c1	-3%[59 µM]	15%	·	-13%	-9%	·
COc1cccc(C2C=C(c3ccc(OC)cc3OC)Nc3nnnn32)c1 (centres undefined)	45µM*	83%	-16	-1%	12%	1
Cc1ccc(OCC(=O)c2ccc(Cl)s2)c([N+](=O)[O-])n1	50µM*	-13%	-5	50µM*	56µM*	-15
O=S1(=O)N=C(N(CCO)/N=C/c2ccccc2)c2ccccc21	-26%	6%	·	·	-2%[11.4 µM]	?
COc1ccccc1-c1cc(-c2ccccc2)nc(SCC(=O)O)c1C#N	·	42%	11	0%	-9%	-6
Cc1ccc(C(CC(=O)O)NC(=O)c2ccc(S(=O)(=O)N3CC(C)OC(C)C3)cc2)cc1 (centres undefined)	15%[12.7 µM]	42%	8	7%	-9%	-2
COc1ccc(C2=C(N)c3ccccc3C2=O)cc1	?	6%	8	-30%	-17%	-19
Cc1ccc2oc(C(=O)Nc3ccc(S(=O)(=O)N4CCCCC4C)cc3)cc(=O)c2c1 (centres undefined)	-3%[59 µM]	31%	·	-12%	-26%	·
NC(=O)CC[C@@H]1NC(=O)[C@H](CO)NC(=O)c2cc([N+](=O)[O-])cc(I)c2NCCCC[C@@H](C(N)=O)NC(=O)[C@H](Cc2ccc(O)cc2)NC1=O	?	7%	-2	-36%	-32%	-10
Cn1cccc1/C=C1\SC(=S)N(Nc2ccccc2)C1=O	·	?	·	20µM*	?	-8
COc1ccc(C(=O)NCCCN(C)CCCNC(=O)c2ccc(OC)cc2)cc1	15%	22%	-11	2%	-6%	0
COc1ccc(N2C(=O)C(Cl)=C(N3CCOCC3)C2=O)cc1	·	37%	-20	-2%	-8%	-4
Cc1c(C)n(Cc2ccc(Cl)cc2)c2ccc(C(=O)NCCN3CCOCC3)cc12	?	-8%	-19	45µM*	?	-14
SMILES	G9a block	HP1b binding inh	CtBP-E1A blk	BAZ2B block	JMJD2A Tudor	Six1-Eya2 inh
CCN1CCN(c2ccc(NC(=O)CCc3c(C)nc4c(-c5ccccc5)c(C)nn4c3C)cc2)CC1	79µM*	-6%	-9	-7%	?	-1
COc1ccc(N2CC(NC(=O)C3CC3)CC2=O)cc1 (centres undefined)	-8%[59 µM]	-11%	·	-5%	-8%	·
Cc1ccc(C)c(CNS(=O)(=O)c2ccc3c(c2)C(C)(C)C(=O)N3C)c1	7%	32%	·	-26%	-7%	6
Fc1ccc2c(c1)NC(c1ccncc1)=NC(c1cccs1)=N2	-28%[59 µM]	4%	·	-36%	?	·
CCCN1C(=O)/C(=C/c2ccc(N3CCOCC3)cc2)NC1=S	-4%[59 µM]	47%	14	-38%	-19%	13
Cc1sc2ncnc(Nc3ccccc3)c2c1C	15%[12.7 µM]	-7%	11	11%	-24%[11.4 µM]	3
Cc1ccc2nc(NC(=O)c3ccc(NS(=O)(=O)c4cccs4)cc3)sc2c1	-3%	9%	-12	-9%	-15%	-2
CC(C)Oc1ccc(OCCNC2CCCC2)cc1	?	?	1	?	3.5µM*	-1
Cc1cc2oc3c(c(=O)c2cc1C)C(c1ccc(C(C)C)cc1)N(CCCN1CCOCC1)C3=O (centres undefined)	50µM*	13%	-8	10%	?	-8
CCCCN1C[C@H](C)[C@@H](CC(=O)NCc2ccccc2)C1=O	45µM*	62%	5	-25%	-11%	2
Cc1c(Cc2ccc3c(c2)OCO3)sc(NC(=O)C2CC2)c1C(N)=O	3.5µM*	-23%	0	-33%	?	4
CCOC(=O)c1c(-c2ccco2)csc1N	18µM*	?	0	-13%	?	-8
C(=N\NCc1ccccc1)/c1ccc2ncccc2c1	-53%	39%	·	-33%	-27%	8
Cc1ccc(/C(O)=C2/C(=O)C(=O)N(CC(=O)O)C2c2ccc([N+](=O)[O-])cc2)cc1 (centres undefined)	?	57%	-9	?	50µM*	0
Cc1nc2ccc(NC(=O)Cc3ccccc3F)cc2s1	16%	35%	-19	17%	-6%	7
Cc1ccc(C(c2nnnn2C2CCCCC2)N(C)C2CCCCC2)cc1 (centres undefined)	1.8µM*	19%	0	4%	9%	4
COC(=O)CCC(=O)c1oc2ccc(Br)cc2c1N	-8%[59 µM]	12%	-7	7%	-5%	-2
O=C1C(Cl)=C(NS(=O)(=O)c2ccc([N+](=O)[O-])cc2)C(=O)c2ccccc21	-154%[59 µM]	?	-3	45µM*	?	-7
CC(C)N1CCc2c(sc(NC(=O)c3ccc(C(=O)c4ccccc4)cc3)c2C(N)=O)C1	·	-19%	-17	?	56µM*	-4
